Screening results: PubChem BioAssay, several laboratories
An excerpt weighted towards active compounds, which were near 1.6% of everything screened.
Fam108B inh = Fam108B inhibition, counter-screen for RBBP9 inhibitors. recombinant Fam108B, FP-Rh probe fluorescence polarization. inhibition, % at 9.51 µM. 300,000 compounds, 0.33% hits;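 active = inhibition above the screen mean inhibition plus 3 SD, computed separately per campaign, cut at about 18% in these data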;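 note: inhibitors lower polarization as less probe binds the enzyme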
LYPLA2 inh = LYPLA2 (human) inhibition in PME1 counter-screen; O95372; recombinant LYPLA2, FP-Rh probe fluorescence polarization; inhibition, % at 5.9 µM; 320,000 compounds, 0.38% hits; AID 2177;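 active = inhibition above the screen-wide mean plus 3 SD, limit set per campaign, cut at about 26% in these data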
MEX-5 binding = C. elegans MEX-5 TCR-2 RNA binding activity; AID 1832; activity score (negative = inhibition of binding), % at 10 µM; MEX-5/FITC-TCR2 RNA binding, fluorescence polarization; hits give low values; 300,000 compounds, 0.38% hits; Q9XUB2;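 active = inhibition past about -25% in most replicates, and total fluorescence under double the plate's negative control median, limit read from the data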
Target sequence (Q9XUB2 whole entry, looked up): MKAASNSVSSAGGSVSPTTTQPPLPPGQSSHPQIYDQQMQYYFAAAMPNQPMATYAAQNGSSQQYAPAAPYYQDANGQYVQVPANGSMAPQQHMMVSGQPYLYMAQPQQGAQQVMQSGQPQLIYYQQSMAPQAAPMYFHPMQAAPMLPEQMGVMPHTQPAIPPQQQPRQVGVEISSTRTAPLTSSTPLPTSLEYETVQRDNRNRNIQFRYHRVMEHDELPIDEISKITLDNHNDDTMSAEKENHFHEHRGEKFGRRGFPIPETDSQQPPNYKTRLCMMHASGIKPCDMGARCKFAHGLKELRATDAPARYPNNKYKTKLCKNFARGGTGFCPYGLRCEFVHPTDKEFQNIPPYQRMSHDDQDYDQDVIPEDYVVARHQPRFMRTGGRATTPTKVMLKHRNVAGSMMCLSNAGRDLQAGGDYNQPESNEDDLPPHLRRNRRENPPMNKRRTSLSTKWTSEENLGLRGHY
PME-1 primary = blocks human protein phosphatase methylesterase 1; recombinant PME-1, FP-Rh probe fluorescence polarization; inhibition, % at 5.9 µM; 320,000 compounds, 0.53% hits;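 active = inhibition above the campaign mean of all compounds plus 3 SD, cut at about 26% in these data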;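 note: competitive labeling of PME-1 active site by serine hydrolase directed probe; inhibitors block probe labeling so polarization falls and inhibition rises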
PREPL inhibitor = inhibitors of human prolyl oligopeptidase-like enzyme PREPL. recombinant PREPL, fluorescence polarization activity-based probe. inhibition, % at 5.96 µM. Q4J6C6. AID 2751. 320,000 compounds, 0.68% hits; in the data active = inhibition above about 43%
LYPLA1 counter = blocks human lysophospholipase 1, a PME1 counter-screen | O75608 | recombinant LYPLA1, FP-Rh probe fluorescence polarization | inhibition, % at 5.9 µM | 320,000 compounds, 0.16% hits | AID 2174;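 active = inhibition above the mean of all tested compounds plus 3 SD, set per campaign, cut at about 14% in these data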;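 note: inhibitors block serine hydrolase probe labeling of LYPLA1 so polarization falls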
Target sequence (O75608 whole entry, looked up): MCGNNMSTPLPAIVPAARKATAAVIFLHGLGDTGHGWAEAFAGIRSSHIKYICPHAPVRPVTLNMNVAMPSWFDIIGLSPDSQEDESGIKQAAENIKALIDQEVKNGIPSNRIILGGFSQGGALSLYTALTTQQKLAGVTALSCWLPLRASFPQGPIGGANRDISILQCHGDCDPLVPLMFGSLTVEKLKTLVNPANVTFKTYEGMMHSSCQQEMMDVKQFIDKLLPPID
A number is an active result.

Results for CSc1ccc(C2C(C(=O)c3ccco3)=C(O)C(=O)N2c2nnc(SC)s2)cc1 (stereo not drawn) ?
Fam108B inh: inactive; LYPLA2 inh: inactive; MEX-5 binding: -59; PME-1 primary: inactive; PREPL inhibitor: inactive; LYPLA1 counter: inactive

Results for Cc1ccc2c(-c3csc(N)n3)c[nH]c2c1 ?
Fam108B inh: inactive; LYPLA2 inh: inactive; MEX-5 binding: inactive; PME-1 primary: 51; PREPL inhibitor: inactive; LYPLA1 counter: inactive

How did CCOc1cc(CN2CCN(c3cccc(C(F)(F)F)c3)CC2)ccc1OC do in these assays?
Fam108B inh: inactive; LYPLA2 inh: inactive; MEX-5 binding: inactive; PME-1 primary: inactive; PREPL inhibitor: inactive; LYPLA1 counter: inactive

What do the screens show for `Cc1ccc(C(=O)N2CCN(Cc3nc4sc5c(c4c(=O)[nH]3)CCCC5)CC2)cc1`?
Fam108B inh: inactive; LYPLA2 inh: inactive; MEX-5 binding: inactive; PME-1 primary: inactive; PREPL inhibitor: inactive; LYPLA1 counter: inactive

How did Cc1ccc(SCc2nc3ccccc3n2CC(=O)Nc2ccccc2)cc1 do in these assays?
Fam108B inh: inactive; LYPLA2 inh: inactive; MEX-5 binding: inactive; PME-1 primary: inactive; PREPL inhibitor: 53; LYPLA1 counter: inactive

What do the screens show for `COc1ccc(C2=NN(Cc3c(F)cccc3Cl)C(=O)CC2)cc1`?
Fam108B inh: inactive; LYPLA2 inh: inactive; MEX-5 binding: inactive; PME-1 primary: 44; PREPL inhibitor: inactive; LYPLA1 counter: inactive

What do the screens show for `Cc1nnc(N2C(=O)C(O)=C(C(=O)c3ccco3)C2c2ccc(C(C)C)cc2)s1` (stereo not drawn)?
Fam108B inh: inactive; LYPLA2 inh: inactive; MEX-5 binding: -27; PME-1 primary: inactive; PREPL inhibitor: inactive; LYPLA1 counter: inactive

What do the screens show for `CC(=O)c1cccc(NC(=O)C2CCN(C(=O)c3ccc([N+](=O)[O-])cc3)CC2)c1`?
Fam108B inh: inactive; LYPLA2 inh: inactive; MEX-5 binding: inactive; PME-1 primary: inactive; PREPL inhibitor: inactive; LYPLA1 counter: inactive

What do the screens show for `CCOC(=O)CCCSc1nc2sc3c(c2c(=O)[nH]1)CCC3`?
Fam108B inh: inactive; LYPLA2 inh: inactive; MEX-5 binding: inactive; PME-1 primary: inactive; PREPL inhibitor: inactive; LYPLA1 counter: inactive

How did Cc1ccc(SCc2nc3ccccc3n2CC(=O)Nc2c(C)cccc2C)cc1 do in these assays?
Fam108B inh: inactive; LYPLA2 inh: inactive; MEX-5 binding: inactive; PME-1 primary: inactive; PREPL inhibitor: inactive; LYPLA1 counter: inactive

What do the screens show for `Cc1ccccc1-c1cc(C(=O)NCc2ccco2)n(CC2CC(c3cccnc3)=NO2)n1` (stereo not drawn)?
LYPLA2 inh: inactive; PME-1 primary: inactive; PREPL inhibitor: inactive; LYPLA1 counter: inactive

How did Cc1ccc(-c2[nH]c3cc(C(N)=O)ccc3c(=O)c2O)cc1 do in these assays?
Fam108B inh: inactive; LYPLA2 inh: inactive; MEX-5 binding: -70; PME-1 primary: inactive; PREPL inhibitor: inactive; LYPLA1 counter: inactive

How did CC(C)(C)c1nn(-c2ccccc2)c2[nH]c(=O)c(CNCc3ccco3)cc12 do in these assays?
Fam108B inh: inactive; LYPLA2 inh: inactive; MEX-5 binding: -27; PME-1 primary: inactive; PREPL inhibitor: inactive; LYPLA1 counter: inactive

What do the screens show for `O=C(NCc1cccs1)C1CCC(CNS(=O)(=O)c2cccc3nsnc23)CC1` (stereo not drawn)?
Fam108B inh: inactive; LYPLA2 inh: inactive; MEX-5 binding: inactive; PME-1 primary: inactive; PREPL inhibitor: inactive; LYPLA1 counter: inactive

How did Cc1ccc(C(=O)N2CCC(C(=O)NC3CCCC3)CC2)cc1 do in these assays?
Fam108B inh: inactive; LYPLA2 inh: inactive; MEX-5 binding: inactive; PME-1 primary: inactive; PREPL inhibitor: inactive; LYPLA1 counter: inactive

Results for CCCCN(C)CC(O)Cn1cc(/C=C/C(=O)c2ccc(C)cc2)c2ccccc21 (stereo not drawn) ?
Fam108B inh: inactive; LYPLA2 inh: inactive; MEX-5 binding: inactive; PME-1 primary: inactive; PREPL inhibitor: 45; LYPLA1 counter: inactive

How did CC(CCc1ccccc1)C(=O)NO (stereo not drawn) do in these assays?
Fam108B inh: inactive; LYPLA2 inh: inactive; MEX-5 binding: inactive; PME-1 primary: inactive; PREPL inhibitor: inactive; LYPLA1 counter: inactive

Results for CC1(C)CC(NC(=O)CCc2ccccc2)CC(C)(C)N1 ?
Fam108B inh: inactive; LYPLA2 inh: inactive; MEX-5 binding: inactive; PME-1 primary: inactive; PREPL inhibitor: inactive; LYPLA1 counter: inactive

Results for COCC1CCN(C(=O)CC2C(=O)NCCN2Cc2cccc(Oc3ccccc3)c2)CC1 (stereo not drawn) ?
Fam108B inh: inactive; LYPLA2 inh: inactive; MEX-5 binding: -26; PME-1 primary: inactive; PREPL inhibitor: inactive; LYPLA1 counter: inactive

How did COc1ccccc1C(=O)N/C(=C\c1ccc(Br)cc1)C(=O)NCCCO do in these assays?
Fam108B inh: inactive; LYPLA2 inh: inactive; MEX-5 binding: inactive; PME-1 primary: inactive; PREPL inhibitor: inactive; LYPLA1 counter: inactive

Results for N#CCC(=O)c1ccccc1Oc1ccc(Cl)cc1 ?
Fam108B inh: inactive; LYPLA2 inh: inactive; MEX-5 binding: inactive; PME-1 primary: 41; PREPL inhibitor: inactive; LYPLA1 counter: inactive

Results for O=C(O)c1ccccc1-c1ccccc1C(=O)Nc1ccc(-c2nc3cc(Cl)ccc3o2)cc1 ?
Fam108B inh: inactive; LYPLA2 inh: inactive; MEX-5 binding: inactive; PME-1 primary: 31; PREPL inhibitor: inactive; LYPLA1 counter: inactive

Results for CCCOc1cccc(C2C(C(=O)c3ccco3)=C(O)C(=O)N2c2nnc(C)s2)c1 (stereo not drawn) ?
Fam108B inh: inactive; LYPLA2 inh: inactive; MEX-5 binding: -32; PME-1 primary: inactive; PREPL inhibitor: inactive; LYPLA1 counter: inactive

How did Cc1ncc(CO)c(/C=N/NC(=S)Nc2ccc(Cl)c(Cl)c2)c1O do in these assays?
Fam108B inh: inactive; LYPLA2 inh: inactive; MEX-5 binding: inactive; PME-1 primary: 27; PREPL inhibitor: inactive; LYPLA1 counter: inactive

Results for COc1ccc2c(c1)[nH]c1c(N3CCSCC3)ncnc12 ?
Fam108B inh: inactive; LYPLA2 inh: inactive; MEX-5 binding: inactive; PME-1 primary: inactive; PREPL inhibitor: inactive; LYPLA1 counter: inactive

How did CCN1CCN(C(=O)c2ccc(CNS(=O)(=O)c3cccc(OC)c3)cc2)CC1 do in these assays?
MEX-5 binding: inactive

What do the screens show for `O=C(Cc1coc2cc3c(cc12)CCC3)NCC1(N2CCCCC2)CCCCC1`?
Fam108B inh: inactive; LYPLA2 inh: inactive; MEX-5 binding: inactive; PME-1 primary: inactive; PREPL inhibitor: 46; LYPLA1 counter: inactive

How did CCC(C)n1c(=N)c(C#N)cc2c(=O)n3cc(C)ccc3nc21 (stereo not drawn) do in these assays?
Fam108B inh: inactive; LYPLA2 inh: inactive; MEX-5 binding: -34; PME-1 primary: inactive; PREPL inhibitor: inactive; LYPLA1 counter: inactive

How did Cc1ccccc1Nc1c(-c2ccccn2)nc2ccccn12 do in these assays?
Fam108B inh: inactive; LYPLA2 inh: inactive; MEX-5 binding: inactive; PME-1 primary: inactive; PREPL inhibitor: inactive; LYPLA1 counter: inactive

Results for O=C(Nc1ccc2c(c1)nc1n2CCN(C2CCCCC2)C1)NC1CCCCC1 ?
Fam108B inh: inactive; LYPLA2 inh: inactive; MEX-5 binding: inactive; PME-1 primary: inactive; PREPL inhibitor: inactive; LYPLA1 counter: inactive
